SMILES strings stand for the structures. Where a name gives a salt, the structure may show the parent alone.

The subject of the test is Danio rerio larvae (5 dpf). The experiment in a line: combined optomotor response (time in upper well half, down vs up moving lines, periods 7-14) minus DMSO control (percentage points); higher = stronger optomotor response than DMSO larvae. The note with it: 10 µM; exposure time: 3 h pre-incubation + 3 h imaging. How it is done:
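Wild-type 5 dpf zebrafish larvae (n=48 per drug, 96-well plates, 28.5 °C) were exposed to Tocris FDA-approved library compounds at 10 µM (0.1% DMSO) for 3 h before and 3 h during imaging. Images were taken every 6 s during visual and acoustic stimuli, and larvae were tracked with Z-LaP Tracker. Each measure is the treated-group mean minus the DMSO control mean (n=844), in percentage points. This mapping covers compounds with 5-character plate codes.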
With `CC(=O)Nc1ccc(O)cc1` [Acetaminophen], the combined optomotor response was 0.558.
For `N#Cc1ccc2[nH]cc(CCCCN3CCN(c4ccc5oc(C(N)=O)cc5c4)CC3)c2c1` [Vilazodone hydrochloride], the combined optomotor response is -6.69.
The value for `CN[C@H]1CC[C@@H](c2ccc(Cl)c(Cl)c2)c2ccccc21` [Sertraline hydrochloride] was -6.63.
`COc1cc([C@@H]2c3cc4c(cc3[C@@H](O[C@@H]3O[C@@H]5CO[C@@H](C)O[C@H]5[C@H](O)[C@H]3O)[C@H]3COC(=O)[C@H]23)OCO4)cc(OC)c1O` [Etoposide]: the combined optomotor response came out at 4.51.
The value for `CC(C)COCC(CN(Cc1ccccc1)c1ccccc1)N1CCCC1` (stereo unspecified) [Bepridil hydrochloride] was 8.48; that for `CCCCCCCN(CC)CCCC(O)c1ccc(NS(C)(=O)=O)cc1` (stereo unspecified) [Ibutilide hemifumarate] was 5.81; that for `C[C@H]1O[C@H](O[C@H]2[C@H](O)[C@@H](O)[C@@H](O[C@H]3[C@H](O)[C@@H](O)C(O)O[C@@H]3CO)O[C@@H]2CO)[C@H](O)[C@@H](O)[C@@H]1N[C@H]1C=C(CO)[C@@H](O)[C@H](O)[C@H]1O` (stereo partly specified) [Acarbose] was 3.82.
The result for `COCCc1ccc(OCC(O)CNC(C)C)cc1` (stereo unspecified) [Metoprolol tartrate] reads 1.91; that for `Cc1cc2c(s1)Nc1ccccc1N=C2N1CCN(C)CC1` [Olanzapine], 8.87.
With `OC(c1cc(C(F)(F)F)nc2c(C(F)(F)F)cccc12)C1CCCCN1` (stereo unspecified) [Mefloquine hydrochloride], the combined optomotor response was -2.6.
On to `C#CCN[C@@H]1CCc2ccccc21` [Rasagiline mesylate], for which the combined optomotor response was 6.3.
The result for `NS(=O)(=O)c1cc2c(cc1Cl)NC(C1CC3C=CC1C3)NS2(=O)=O` (stereo unspecified) [Cyclothiazide] reads 0.296; that for `CNC(=O)c1cc(Oc2ccc(NC(=O)Nc3ccc(Cl)c(C(F)(F)F)c3)cc2)ccn1` [Sorafenib], -1.64; that for `CC(C)OC(=O)C(C)(C)Oc1ccc(C(=O)c2ccc(Cl)cc2)cc1` [Fenofibrate], 2.45.
In the case of `CN(C)CCc1c[nH]c2ccc(C[C@H]3COC(=O)N3)cc12` [Zolmitriptan], the combined optomotor response was 5.82.
Turning to `CCCC1O[C@@H]2C[C@H]3[C@@H]4CCC5=CC(=O)C=C[C@]5(C)[C@H]4[C@@H](O)C[C@]3(C)[C@]2(C(=O)CO)O1` (stereo partly specified) [Budesonide], the combined optomotor response was 2.27.
For `CNS(=O)(=O)Cc1ccc2[nH]cc(CCN(C)C)c2c1` [Sumatriptan succinate], the combined optomotor response was -0.931.
As for `O=C(O)C[C@H](O)C[C@H](O)/C=C/c1c(C2CC2)nc2ccccc2c1-c1ccc(F)cc1` [Pitavastatin calcium], the combined optomotor response was found to be 8.14.
Turning to `CC[C@H]1OC(=O)[C@H](C)[C@@H](O[C@H]2C[C@@](C)(OC)[C@@H](O)[C@H](C)O2)[C@H](C)[C@@H](O[C@@H]2O[C@H](C)C[C@H](N(C)C)[C@H]2O)[C@](C)(O)C[C@@H](C)CN(C)[C@H](C)[C@@H](O)[C@]1(C)O` [Azithromycin], the combined optomotor response is -4.55.
For `O=C1CCc2ccc(OCCCCN3CCN(c4cccc(Cl)c4Cl)CC3)cc2N1` [Aripiprazole], the combined optomotor response was 1.74.
The value for `O=c1n(CCCN2CCN(c3cccc(Cl)c3)CC2)nc2ccccn12` [Trazodone hydrochloride] was 2.35.
Take `COc1cc2nccc(Oc3ccc(NC(=O)C4(C(=O)Nc5ccc(F)cc5)CC4)cc3)c2cc1OC`: the combined optomotor response worked out at 0.162.
On to `COc1cc(N)c(Cl)cc1C(=O)NC1CCN(CCCOc2ccc(F)cc2)CC1OC` (stereo unspecified) [Cisapride], for which the combined optomotor response was 4.72.
The result for `N#C[C@@H]1C[C@@H]2C[C@@H]2N1C(=O)[C@@H](N)C12CC3CC(CC(O)(C3)C1)C2` [Saxagliptin hydrochloride] reads -2.67.
In the case of `COc1ccccc1Oc1c(NS(=O)(=O)c2ccc(C(C)(C)C)cc2)nc(-c2ncccn2)nc1OCCO` [Bosentan], the combined optomotor response is 1.31.
On to `CNCc1ccc(-c2[nH]c3cc(F)cc4c3c2CCNC4=O)cc1` [Rucaparib camsylate], for which the combined optomotor response was 4.21.
`OCc1cc(C(O)CNCCCCCCOCCCCc2ccccc2)ccc1O` (stereo unspecified) [Salmeterol xinafoate]: the combined optomotor response amounted to 0.619.
For the compound `OCCN1C[C@H](O)[C@@H](O)[C@H](O)[C@H]1CO` [Miglitol], the combined optomotor response is 5.48.
The result for `CN(C)C(=N)NC(=N)N` [Metformin hydrochloride] reads 8.63; that for `NC(=O)OCC(COC(N)=O)c1ccccc1` [Felbamate], -0.92.
On to `CCc1nc(N)nc(N)c1-c1ccc(Cl)cc1` [Pyrimethamine], for which the combined optomotor response was 7.22.
The result for `CCCc1nn(C)c2c(=O)[nH]c(-c3cc(S(=O)(=O)N4CCN(C)CC4)ccc3OCC)nc12` [Sildenafil citrate] reads -0.855; that for `COc1ccccc1OCC(O)CN1CCN(CC(=O)Nc2c(C)cccc2C)CC1` (stereo unspecified) [Ranolazine dihydrochloride], 10.9; that for `CC(=O)Oc1cc2c(s1)CCN(C(C(=O)C1CC1)c1ccccc1F)C2` (stereo unspecified) [Prasugrel], 6.75.
Take `CC(C)(C(=O)O)c1ccc(C(O)CCCN2CCC(C(O)(c3ccccc3)c3ccccc3)CC2)cc1` (stereo unspecified) [Fexofenadine hydrochloride]: the combined optomotor response came to 3.85.
For `Clc1ccc2nsnc2c1NC1=NCCN1` [Tizanidine hydrochloride], the combined optomotor response came out at 1.65.

These data come from the supplement of paper PMC9950053.
